The source made the active and inactive calls. Unless noted, no rule for the calls is given here.
Key:
[1] = system: Wnt5a (protein binding on small-molecule microarray); test: small molecules binding Wnt5a protein – biophysical, small-molecule microarray, 635/667 nm fluorescence, primary screen (AID 1142); settings: 635 nm fluorescence, higher = more signal;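 also: fluorescence read at 667 nm with signal to noise per printed feature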
[2] = ATP-based viability of Huh7 replicon cells – cell-based, CellTiter-Glo luminescence, basal, 48 h, cytotoxicity control for HCV replication inhibitor project, primary screen (AID 1143); settings: higher = more signal, called active from +8 up or from −8 down;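 also: Huh7 hepatoma cells carrying a hepatitis C replication reporter with no stimulus; test concentration not given here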
[3] = Pseudomonas biofilm growth suppression – PAO1 strain, BacTiter-Glo luminescence, LB-PBS, primary screen (AID 1144); settings: P. aeruginosa PAO1 biofilm, 12 h, higher = more signal
[4] = basal CRE-LacZ reporter activity in PC12 – cell-based, unstimulated, primary screen (AID 1145); settings: no forskolin, luminescence, 4.5 h, higher = more signal, called active from +8 up or from −8 down
[5] = forskolin-driven CRE-LacZ activity in PC12 – cell-based, CRE-LacZ reporter, forskolin-stimulated, primary screen (AID 1146); settings: luminescence, 4.5 h, higher = more signal, called active from +8 up or from −8 down;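 also: PC12 cells with 6xCRE LacZ reporter stimulated by forskolin 10 µM; beta-galactosidase reporter signal reflecting CREB driven transcription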
[6] = molecular target: Streptavidin (Streptomyces avidinii) (UniProt P22629); test: compounds binding control protein streptavidin – biophysical, small-molecule microarray, 635/667 nm fluorescence, artefact control for SMM compound annotation, primary screen (AID 1147); settings: higher = more signal;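 also: signal reflects streptavidin binding to arrayed compounds as a control protein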
[7] = probe aInhba binding on compound microarray – biochemical, small-molecule microarray, 635/667 nm fluorescence, primary screen (AID 1148); settings: higher = more signal;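 also: score merges 667nm spot fluorescence with signal-to-noise for antibody binding to printed compounds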
Torsin-1A (Homo sapiens) [8] = molecular target: Torsin-1A (Homo sapiens) (UniProt O14656); test: TOR1A wild-type binding on microarray – cell lysate, small-molecule microarray, lysate, 635/667 nm, primary screen (AID 1149); settings: COS7 hTOR1A-WT lysate, 635 nm fluorescence, higher = more signal
Torsin-1A (Homo sapiens) [9] = molecular target: Torsin-1A (Homo sapiens) (UniProt O14656); test: torsin A mutant lysate binding on microarrays – cell lysate, small-molecule microarray, COS7 lysate, 635/667 nm fluorescence, primary screen (AID 1150); settings: COS7 hTOR1A mutant lysate, 635 nm fluorescence, higher = more signal;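 also: score pools 667 nm emission and signal to noise measuring lysate protein binding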
[10] = system: Sonic hedgehog protein (Shh); test: Sonic hedgehog microarray binding compounds – biochemical, small-molecule microarray, 635/667 nm fluorescence, primary screen (AID 1151); settings: 635 nm fluorescence, higher = more signal;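 also: Shh protein binding to compounds spotted on small-molecule microarray slides; score combines spot fluorescence intensity with signal-to-noise across triplicate slides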
[11] = optical density shifts of acrAB sulA E. coli – strain DRC41, OD650, 48 h, E. coli filamentation inducer project, primary screen (AID 1152); settings: higher = more signal, called active from +8 up or from −8 down;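 also: E. coli MC1000 strain DRC41 lacking acrAB efflux pump and sulA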
[12] = probe aLefty1 binding on compound microarray – biochemical, small-molecule microarray, 635/667 nm fluorescence, primary screen (AID 1153); settings: higher = more signal;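 also: score merges spot fluorescence with signal-to-noise ratio from the scanned slide images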
[13] = plasmodial surface anion channel blockers, osmotic lysis – cell-based, P. falciparum Indochina, OD700, 1 h, primary screen (AID 1154); settings: P. falciparum Indochina infected RBC osmotic lysis, higher = more signal, called active from +8 up or from −8 down
[14] = plasmodial surface anion channel blockers, osmotic lysis – cell-based, P. falciparum Indochina, OD700, 2 h, primary screen (AID 1155);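 also: lysis reports solute entry through the parasite surface anion channel PSAC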; settings: P. falciparum Indochina infected erythrocytes, higher = more signal, called active from +8 up or from −8 down
[15] = changes in parasitized red cell lysis, either direction – P. falciparum Indochina, OD700, 3 h, PSAC antagonist project, primary screen (AID 1156); settings: P. falciparum-infected erythrocytes, osmotic lysis, higher = more signal, called active from +8 up or from −8 down
[16] = plasmodial surface anion channel blockers, osmotic lysis – cell-based, P. falciparum Indochina, OD700, 18 h, primary screen (AID 1157); settings: P. falciparum Indochina infected erythrocytes, osmotic lysis OD700, 18 h; higher = more signal, called active from +8 up or from −8 down
[17] = S6 kinase pathway phospho-S6 level changes – cell-based, A549, cytoblot, luminescence, serum-stimulated, primary screen (AID 1158); settings: 5 h, higher = more signal;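 also: serum-stimulated A549 lung adenocarcinoma cells; signal is phosphorylated S6 detected by cytoblot immunostaining with HRP secondary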
[18] = molecular target: NADPH oxidase 2 (Homo sapiens) (UniProt P04839); test: compounds shifting NOX2 Amplex Red fluorescence – cell-based, HEK293-NOX2, PMA-stimulated, NOX inhibitor project, primary screen (AID 1159); settings: 45 min, higher = more signal, called active from +8 up or from −8 down; also: test concentration not given here
[19] = molecular target: NADPH oxidase 4 (Homo sapiens) (UniProt Q9NPH5); test: compounds shifting NOX4 Amplex Red fluorescence – cell-based, HEK293-NOX4, tetracycline-induced, NOX inhibitor project, primary screen (AID 1160); settings: HEK293-NOX4, Amplex Red H2O2 fluorescence, 45 min; higher = more signal, called active from +8 up or from −8 down
[20] = molecular target: NADPH oxidase 5 (Homo sapiens) (UniProt Q96PH1); test: compounds shifting NOX5 Amplex Red fluorescence – cell-based, HEK293-NOX5, NOX inhibitor project, primary screen (AID 1161); settings: HEK293-NOX5, ionomycin, 45 min, higher = more signal
Sequence of NADPH oxidase 5 (Homo sapiens) (Q96PH1 whole entry, looked up): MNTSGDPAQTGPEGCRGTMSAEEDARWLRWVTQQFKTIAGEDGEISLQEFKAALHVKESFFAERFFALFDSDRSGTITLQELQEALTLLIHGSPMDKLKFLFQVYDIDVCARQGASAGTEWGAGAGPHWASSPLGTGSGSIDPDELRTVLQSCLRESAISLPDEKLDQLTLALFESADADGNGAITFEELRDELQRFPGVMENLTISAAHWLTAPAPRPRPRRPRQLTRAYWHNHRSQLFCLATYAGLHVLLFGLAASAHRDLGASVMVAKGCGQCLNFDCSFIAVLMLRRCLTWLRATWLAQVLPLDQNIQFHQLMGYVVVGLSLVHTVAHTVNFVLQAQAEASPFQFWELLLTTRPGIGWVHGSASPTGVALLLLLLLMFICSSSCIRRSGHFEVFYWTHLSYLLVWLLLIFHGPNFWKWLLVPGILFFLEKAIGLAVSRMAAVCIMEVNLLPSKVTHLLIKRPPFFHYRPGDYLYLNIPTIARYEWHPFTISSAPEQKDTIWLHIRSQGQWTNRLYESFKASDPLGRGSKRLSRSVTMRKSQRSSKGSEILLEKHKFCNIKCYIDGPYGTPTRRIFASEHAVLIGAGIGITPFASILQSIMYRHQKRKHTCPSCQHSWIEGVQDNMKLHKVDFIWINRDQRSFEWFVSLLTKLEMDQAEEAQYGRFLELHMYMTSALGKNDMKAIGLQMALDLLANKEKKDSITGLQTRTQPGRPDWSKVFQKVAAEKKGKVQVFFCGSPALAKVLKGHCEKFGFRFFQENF

Sequence of Torsin-1A (Homo sapiens) (O14656 whole entry, looked up): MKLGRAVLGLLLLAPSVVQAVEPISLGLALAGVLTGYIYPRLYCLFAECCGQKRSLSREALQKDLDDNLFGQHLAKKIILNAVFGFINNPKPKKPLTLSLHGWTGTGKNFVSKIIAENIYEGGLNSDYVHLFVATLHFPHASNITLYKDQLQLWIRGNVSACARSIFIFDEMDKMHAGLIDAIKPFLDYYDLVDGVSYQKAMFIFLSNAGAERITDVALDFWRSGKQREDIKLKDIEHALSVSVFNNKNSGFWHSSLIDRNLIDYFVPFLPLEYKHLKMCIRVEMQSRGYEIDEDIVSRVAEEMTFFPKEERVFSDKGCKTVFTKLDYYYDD
Sequence of NADPH oxidase 2 (Homo sapiens) (P04839 whole entry, looked up): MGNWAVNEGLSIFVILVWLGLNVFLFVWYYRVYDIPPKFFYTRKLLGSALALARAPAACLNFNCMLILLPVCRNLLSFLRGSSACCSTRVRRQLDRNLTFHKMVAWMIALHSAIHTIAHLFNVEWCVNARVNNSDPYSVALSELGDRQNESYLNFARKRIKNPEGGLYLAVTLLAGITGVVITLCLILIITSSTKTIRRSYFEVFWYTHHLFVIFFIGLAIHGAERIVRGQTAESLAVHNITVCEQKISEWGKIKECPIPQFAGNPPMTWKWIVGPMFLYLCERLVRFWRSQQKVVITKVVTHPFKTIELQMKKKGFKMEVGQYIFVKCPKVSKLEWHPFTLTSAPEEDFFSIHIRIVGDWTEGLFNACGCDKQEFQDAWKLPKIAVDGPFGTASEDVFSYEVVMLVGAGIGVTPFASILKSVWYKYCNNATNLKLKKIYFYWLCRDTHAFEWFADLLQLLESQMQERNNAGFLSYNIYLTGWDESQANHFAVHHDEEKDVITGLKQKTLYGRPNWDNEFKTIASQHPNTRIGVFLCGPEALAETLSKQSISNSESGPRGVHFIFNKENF
Sequence of Streptavidin (Streptomyces avidinii) (P22629 whole entry, looked up): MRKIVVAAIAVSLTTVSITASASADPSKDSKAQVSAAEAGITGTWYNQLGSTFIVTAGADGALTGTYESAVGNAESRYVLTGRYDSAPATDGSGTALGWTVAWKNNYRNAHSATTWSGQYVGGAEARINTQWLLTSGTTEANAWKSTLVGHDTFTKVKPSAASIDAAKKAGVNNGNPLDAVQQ
Sequence of NADPH oxidase 4 (Homo sapiens) (Q9NPH5 whole entry, looked up): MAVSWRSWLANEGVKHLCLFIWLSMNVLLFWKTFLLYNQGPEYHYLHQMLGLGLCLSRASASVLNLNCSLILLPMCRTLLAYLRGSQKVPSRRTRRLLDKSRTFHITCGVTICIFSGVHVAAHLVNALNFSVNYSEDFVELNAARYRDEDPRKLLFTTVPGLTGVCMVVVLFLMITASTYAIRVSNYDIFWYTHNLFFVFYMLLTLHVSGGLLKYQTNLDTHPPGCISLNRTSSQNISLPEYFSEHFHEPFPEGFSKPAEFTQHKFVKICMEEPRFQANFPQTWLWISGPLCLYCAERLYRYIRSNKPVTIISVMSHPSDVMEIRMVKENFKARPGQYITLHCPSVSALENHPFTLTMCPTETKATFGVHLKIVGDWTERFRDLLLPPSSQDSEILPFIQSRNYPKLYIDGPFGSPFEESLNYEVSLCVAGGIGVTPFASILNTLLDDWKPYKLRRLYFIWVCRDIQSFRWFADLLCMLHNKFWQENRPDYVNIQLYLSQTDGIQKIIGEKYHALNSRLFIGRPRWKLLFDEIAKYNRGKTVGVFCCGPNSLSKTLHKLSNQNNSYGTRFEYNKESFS

Structure (SMILES) | composite z-score [1] | z-score [2] | z-score [3] | z-score [4] | z-score [5] | composite z-score [6] | composite z-score [7] | composite z-score (Torsin-1A (Homo sapiens) [8]) | composite z-score (Torsin-1A (Homo sapiens) [9]) | composite z-score [10] | z-score [11] | composite z-score [12] | z-score [13] | z-score [14] | z-score [15] | z-score [16] | z-score [17] | z-score [18] | z-score [19] | z-score [20]
C=CCN1C(=O)[C@@]2(O[C@@H](CCn3cc([C@H](O)c4ccccc4)nn3)[C@H]([Si](C)(C)c3ccc(OC)cc3)[C@H]2C)c2cc(N3CCC3=O)ccc21 | -0.162 | -1.83 (inactive) | -1.01 (inactive) | 17 (active) | -1.02 (inactive) | -0.101 | -0.154 | 0.195 | 0.183 | -0.0053 | 0.359 (inactive) | -0.189 | 14.4 (active) | 1.98 (inactive) | 0.292 (inactive) | 1.01 (inactive) | -0.266 | 0.631 (inactive) | -0.498 (inactive) | 0.0158
C=CCC(OC(C)=O)[C@@H]1[C@@H](N(Cc2cc3ccccc3o2)C(=O)c2ccc(C)cc2)c2cc(OCCCO)ccc2N1C(=O)Cc1ccc(OC)cc1 (stereo not given in full) | 0.525 | -0.102 (inactive) | -0.491 (inactive) | 0.558 (inactive) | -0.409 (inactive) | 1.57 | -0.0044 | -0.28 | 0.0194 | 0.809 | 1.72 (inactive) | 0.25 | 1.19 (inactive) | 0.794 (inactive) | -0.528 (inactive) | 0.211 (inactive) | -0.0745 | 0.391 (inactive) | 0.652 (inactive) | 1.72

Reference: PubChem BioAssay
